# Screening data: PubChem, National Center for Advancing Translational Sciences (NCATS)
# Tau fibril ThT – tau fibrillization inhibition (ThT binding); P10636; recombinant tau K18 P301L, heparin-induced fibrillization, ThT fluorescence; Potency, µM (series often up to 57.4 µM), inactives show at the top dose activity, negative = inhibition, actives largely listed as inhibitors; actives 2.1% (n = 270,000); further: potency means the concentration at half of the fitted maximal effect; on the % scale 0 is the no-effect control and ±100 the full control effect; nearly all actives have a fitted effect of over 55% in size
# Target sequence (P10636 561-689 P618L limits assumed): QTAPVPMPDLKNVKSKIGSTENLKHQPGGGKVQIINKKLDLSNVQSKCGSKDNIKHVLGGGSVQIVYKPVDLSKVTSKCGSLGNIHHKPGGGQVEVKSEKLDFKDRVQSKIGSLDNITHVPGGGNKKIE
#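 Using a mix of unlabeled (15 uM) and Alexa 594-labeled (0.24 uM) tau K18 P301L, heparin-triggered fibrillization over 6 hr at 37 C was scored by ThT fluorescence.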
# TRb-SRC2 inh – disrupts binding of human TR beta to SRC2 | P10828 | TRbeta-SRC2 peptide binding, fluorescence polarization; receptor liganded with 1 µM T3 | Potency, µM (highest dose often 106 µM), for inactives: at the highest dose activity change, negative = inhibition, actives largely listed as inhibitors | actives 0.065% (n = 280,000) | AID 1469;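 further: potency means the concentration at half of the fitted maximal effect; plate controls were bound peptide for no effect and peptide without receptor for full effect; nearly all actives have a fitted effect of over 50% in size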
#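 Fluorescence polarization of 20 nM Texas Red SRC2 peptide with 0.6 uM human TRb ligand-binding domain, in Tris buffer with 1uM T3 and 5% DMSO. Incubated 5 hr ambient; normalized to unbound and bound controls.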
# Tau fluor cs – counter-screen for tau fibril formation inhibitors. actives 0.93% (n = 280,000). tau K18 P301L Alexa594 fluorescence, heparin fibrillization. Potency, µM (titrated, usually from 57.7 µM), for the others: at the highest dose activity change, negative = decrease; further: potency means the concentration at half of the fitted maximal effect; on the % scale 0 is the no-effect control and ±100 the full control effect; nearly all actives have a fitted effect of over 55% in size
#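 Human K18 P301L tau (15 uM unlabeled plus 0.24 uM Alexa 594-labeled, final) in 100 mM sodium acetate pH 7 was mixed with compound and 20 uM heparin and incubated 6 hr at 37 C.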
# TR SRC2 fluor cs – counter-screen for TRb-SRC2 inhibitors: fluorescence interference. TRb/SRC2 Texas Red total fluorescence interference. Potency, µM (top dose mostly 106 µM), for inactives: at the highest dose fluorescence change, negative = quenching. actives 0.29% (n = 280,000); active means well fitted curve in either direction with a large enough effect; inconclusive means small, poorly fitted or top-dose-only effect; further: potency means the concentration at half of the fitted maximal effect; on the % scale 0 is the no-effect control and ±100 the full control effect
#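 Flags fluorescent or light-absorbing compounds by total fluorescence, S + 2P, at 555 nm excitation and 632 nm emission. Mixture: 20 nM Texas Red SRC2 peptide, 0.6 uM human TRb LBD, 1 uM T3, 5% DMSO; compound exposure 5 h at ambient temperature.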
# Tau FP inhib – blocks human tau fibril formation measured by polarization; K18 P301L tau heparin fibrillization, Alexa594 FP, 6 h; actives 0.39% (n = 280,000); Potency, µM (doses to about 57.7 µM), inactives show at the highest dose activity, negative = inhibition, most hits filed as inhibitors; P10636; further: potency means the concentration at half of the fitted maximal effect; on the % scale 0 is the no-effect control and ±100 the full control effect; nearly all actives have a fitted effect of over 55% in size
#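 Recombinant K18 P301L […], labeled with Alexa 594 at 0.24 uM over 15 uM unlabeled; heparin inducer 20 uM final; 37 C, 6 hr; FP endpoint.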
# Tau TEM fibril – Inhibits tau K18 fibrillization by TEM grading; AID 1719; recombinant tau K18 P301L fibrillization, TEM grading; hits give high values; shares compounds with Tau fibril ThT; fibril grade (0 = clumped fibrils, 4 = only tiny pieces) (no concentration beside the values); actives 70% (n = 45);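 active means compounds whose electron micrographs showed tau fibrils broken into shorter filaments or fragments, graded high on fibril breakup; inconclusive means micrographs gave an unclear fibril picture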
# tau fibril sed – inhibitors of human tau fibrillization, sedimentation test. shares compounds with Tau fibril ThT. recombinant tau K18 P301L (four-repeat tau fragment), sedimentation SDS-PAGE densitometry. inhibition, % at 100 µM. actives 50% (n = 110). AID 1720; in the data active means inhibition above about 40%; inconclusive means no clear call, values can overlap the other calls; inactive means below about 18%
# * hit, by the source's call; ? = inconclusive; . = not tested or not shown; ! = a repeat was not active; [ ] = another dose, or the depositor's remark. Sampled rows, rich in hits. Any-hit rate of the full collection: about 3.1%. Unless noted, the call rests on the fitted dose curve; in most records, active means well fitted curve in the direction sought with a large enough effect; inconclusive means small, poorly fitted or top-dose-only effect, or another doubt; inactive means no such curve, though single readings can be large; an effect the other way counts as inactive or inconclusive.
SMILES,Tau fibril ThT,TRb-SRC2 inh,Tau fluor cs,TR SRC2 fluor cs,Tau FP inhib,Tau TEM fibril,tau fibril sed
Cn1[nH]c(CSc2ccc(Cl)cc2)cc1=O,?,-1.0%,?,-3.7%,?,.,16.0
CN1C(=O)CC2(C=CC(=O)C=C2OC(=O)c2ccccc2)c2ccccc21 (stereo unspecified),.,4.8%,.,-1.5%,.,.,.
Nc1cc(-c2ccccc2)c[nH]c1=O,.,.,.,.,.,?,65.0*
NC[C@@H](O)c1ccc(O)c(O)c1,?,-3.2%,-15.3%,?,?,.,18.0
NC[C@H](O)c1ccc(O)c(O)c1,3.98µM*!,-4.2%,?,-5.0%,6.31µM*!,3*,75.0*
Cc1snc(SCC(=O)c2ccc(F)cc2)c1C#N,-14.6%,-0.1%,-17.3%,-1.1%,8.3%,.,.
COc1ccc(N2CCN(C(=O)C3CCN(c4nc5ccc(C)cc5[nH]4)CC3)CC2)cc1,?,-1.4%,-15.0%,-1.1%,2.9%,.,.
COc1cccc(CNc2cccc3cccnc23)c1O,28.2µM*,-0.1%,?,-8.6%,?,2*,?
Nc1cc(-c2ccncc2)c[nH]c1=O,1.41µM*,?,?,-1.3%[201 µM],2µM*,3*,61.0*
CCOc1ccc(NC(=O)Cn2c(=O)n(Cc3nc(-c4ccccc4)no3)c(=O)c3cc4c(cc32)OCO4)cc1,2.9%,-6.1%,-29.6%,-0.2%,?,.,.
CCCOc1ccc(NC(=O)CC2C(=O)N(c3ccc(C)cc3)C(=O)N2C2CCCC2)cc1 (stereo unspecified),-4.8%,6.0%,?,1.5%,0.4%,.,.
COC(=O)CNC(=O)[C@@]1(C)C=C[C@@H](Cc2ccccc2)N1C(C)=O,-6.1%,10.7%,-8.2%,-1.6%,-4.1%,.,.
Cc1cc2c(NC(=O)Nc3ccccc3)cccc2nn1,?,?,-24.6%,21.4%,?,?,?
COc1ccc2c(c1)c(CC(=O)N1CCOCC1)c(C)n2C(=O)c1ccc(Cl)cc1,-5.6%,-1.0%,-5.2%,-3.1%,7.5%,.,9.0
O=C(NCc1cccnc1)C1CCN(S(=O)(=O)c2cccs2)CC1,3.98µM*,-5.6%,4.47µM*[quencher],-3.0%,?,.,13.0
CC1=NN(c2ccc(C(=O)OC(C)C)cc2)C(=O)/C1=C\C=C\c1ccco1,3.3%,7.4%,-5.6%,0.2%,-3.8%,.,.
O=C(Cc1ccccc1)Nc1sc2c(c1C(=O)Nc1ccc(Cl)cc1)CCCC2,8.91µM*,-9.0%,-24.1%,6.2%,?,2*,61.0*
CCc1ccc(S(=O)(=O)Nc2cc(SCC(=O)O)c(O)c3ccccc23)cc1,3.16µM*,-1.3%,?,-5.6%,8.91µM*,4*,77.0*
COc1c(C)cc(NS(=O)(=O)c2ccc3c(c2)OCCO3)cc1C,-4.2%,1.9%,-28.2%,4.2%,0.4%,.,.
C=CCOc1nc(OCC=C)nc(OCC=C)n1,.,3.6%[201 µM],.,-1.4%[201 µM],.,.,.
O=C(O)CSc1cc(NS(=O)(=O)c2cccc([N+](=O)[O-])c2)c2ccccc2c1O,1.78µM*,-13.4%,?,-5.3%,3.98µM*,4*,79.0*
COc1ccc(C(=O)C2CCCN(C(=O)CCc3ccccn3)C2)c(C)c1 (stereo unspecified),-4.9%,0.6%,-7.2%,-0.3%,0.9%,.,.
COc1cc(/C=C/C(=O)N2C(=O)c3cccc(N)c3C2=O)cc(OC)c1OC,?,-6.4%,-14.7%,1.2%,?,.,.
COc1ccc(/C=N/Nc2nc(C)c([N+](=O)[O-])c(N(C)c3ccccc3)n2)cc1OC,?,-0.7%,-18.9%,-5.2%,0.1%,.,.
Cc1ccc(S(=O)(=O)N(C)c2nc3ccccc3[nH]c2=S)cc1,1.12µM*,-1.5%,-24.3%,-2.6%,?,0,?
COc1ccc(NC(=O)C2CCN(S(=O)(=O)c3c(C)noc3/C=C/c3cccs3)CC2)cc1Cl,4.6%,-8.6%,-18.5%,-0.1%,15.8µM*,.,8.0
